# In PubChem BioAssay AID2577 (National Center for Advancing Translational Sciences (NCATS), 2010):
# Values without a mark were called inactive. The call rests on the fitted dose curve; in most records, active means well fitted curve in the direction sought with a large enough effect; inactive means no such curve, though single readings can be large or run the other way.
# Target: Lysosomal alpha-glucosidase (Homo sapiens) (UniProt P10253)
# Assay: qHTS Assay for Inhibitors and Activators of N370S glucocerebrosidase as a Potential Chaperone Treatment of Gaucher Disease: Alpha-Glucosidase Counterscreen
# Details: purified human alpha-glucosidase, 4MU-alpha-glucoside fluorescence
# Excerpt: NIH Chemical Genomics Center [NCGC] NIH Molecular Libraries Probe Production Centers Network [MLPCN] MLPCN Grant: MH086442-01 Assay Submitter (PI): Wei Zheng Glucocerebrosidase (GC) catalyzes the hydrolysis of beta-glucocerebroside to glucose and ceramide in lysosomes. Mutations in the glucocerebrosidase gene result in Gaucher disease, an autosomal recessive lysosomal storage disorder. Many of the mutations encountered in patients with Gaucher disease are missense alterations that may cause misfolding, decreased stability and/or mistrafficking of this lysosomal protein. […] These inhibitors include iminosugar analogs and three non-iminosugar inhibitors identified from a previous HTS of 62,000 compounds with the wild type recombinant enzyme. However, the enhancement of enzyme activity by the chaperone action of an enzyme inhibitor must be balanced against the direct inhibition of the enzyme. An enzyme activator could also function as a chaperone by binding to the enzyme and helping to correct its misfolding and mistrafficking. While activators for GC have not yet been identified, they may have better therapeutic potential than inhibitors. Therefore the discovery and development of chemical activators may provide a new strategy for the chaperone therapy. To characterize compound selectivity, selected hits from the primary screen were screened against purified alpha-glucosidase, a related sugar hydrolase. Alpha-glucosidase is responsible for hydrolysis of terminal, non-reducing 1,4-linked alpha-D-glucose residues with release of alpha-D-glucose.
# NCGC Assay Protocol Summary: This is a fluorogenic enzyme assay with 4-methylumbelliferyl-alpha-D-[…] as the substrate and human alpha-glucosidase as the enzyme preparation. Upon the hydrolysis of this fluorogenic substrate, the resulting product, 1. 4-methyllumbelliferone, can be excited at 365 nm and emits at 440 nm which can be detected by a standard fluorescence plate reader. Data were normalized to the controls for basal activity (without enzyme) and 100% activity (with enzyme). The AC50 values were determined from concentration-response data modeled with the standard Hill equation. Assay buffer: 50 mM citric acid (titrated with potassium phosphate to pH 5.0), 0.005% Tween-20, pH 5.0. (pH 5.0 is an optimal condition for this enzyme assay) 1536-well assay protocol for the human alpha-glucosidase: (1) Add 2 ul/well of enzyme (4 nM final) (2) Add 23 nL compounds in DMSO solution. The final titration was 0.7 nM to 77 uM. (3) Add 1 ul of substrate (400 uM final) (4) Incubate at room temperature for 20 min. (5) Add 2 ul stop solution (1M NaOH and 1M Glycine mixture, pH 10) (6) Detect the assay plate in a ViewLux plate reader (PerkinElmer) with Ex=365 nm and Em=440nm. Keywords: Alpha-glucosidase, Pompe Disease, pharmacological chaperone, chaperone therapy, high throughput screening, alpha-glucosidase inhibitor, MLSMR, MLSCN, NIH Roadmap, qHTS and NCGC
row,SMILES,max response [%]
1,O=S(=O)(c1cccc(Br)c1)N1CCN(c2nc(-c3cccs3)nc3ccccc23)CC1,-9.65
2,Cc1ccc(S(=O)(=O)N2CCN(c3nc(-c4ccccc4)nc4ccccc34)CC2)cc1,-13.1
3,O=S(=O)(c1ccc(Cl)cc1)N1CCN(c2nc(-c3ccc(F)cc3)nc3cc(Cl)ccc23)CC1,-5.47
4,O=S(=O)(c1ccc2ccccc2c1)N1CCN(c2nc(-c3ccccc3)nc3ccccc23)CC1,-4.15
5,O=S(=O)(c1ccccc1)N1CCN(c2nc(-c3ccc(F)cc3)nc3cc(Cl)ccc23)CC1,-8.72
6,COc1ccc(-c2nc(N3CCN(S(=O)(=O)c4ccc(C)cc4)CC3)c3ccccc3n2)cc1,-0.975
7,O=S(=O)(c1ccc2c(c1)OCCO2)N1CCN(c2nc(-c3ccccc3)nc3ccccc23)CC1,-3.22
8,O=S(=O)(c1cccc(C(F)(F)F)c1)N1CCN(c2nc(-c3cccs3)nc3cc(Cl)ccc23)CC1,-7.27
9,COc1ccc(-c2nc(N3CCN(S(=O)(=O)c4ccccc4)CC3)c3ccccc3n2)cc1,-7.46
10,Cc1ccc(S(=O)(=O)N2CCN(c3nc(-c4ccc(F)cc4)nc4cc(Cl)ccc34)CC2)cc1,-4.96
11,N#Cc1ccccc1S(=O)(=O)N1CCN(c2nc(-c3ccccc3)nc3ccccc23)CC1,-12.3
12,O=S(=O)(c1ccc(OC(F)(F)F)cc1)N1CCN(c2nc(-c3ccccc3)nc3ccccc23)CC1,-5.72
13,O=S(=O)(c1ccccc1Cl)N1CCN(c2nc(-c3cccs3)nc3ccccc23)CC1,-12.9
14,O=S(=O)(c1ccc2ccccc2c1)N1CCN(c2nc(-c3cccs3)nc3ccccc23)CC1,-7.23
15,CCOc1ccc(S(=O)(=O)N2CCN(c3nc(-c4ccccc4)nc4ccccc34)CC2)cc1,-10.9
16,NS(=O)(=O)c1ccc(S(=O)(=O)N2CCN(c3nc(-c4cccs4)nc4ccccc34)CC2)cc1,-10.5
17,O=S(=O)(c1ccccc1Cl)N1CCN(c2nc(-c3ccccc3)nc3ccccc23)CC1,-4.34
18,CC(C)(C)c1ccc(S(=O)(=O)N2CCN(c3nc(-c4ccccc4)nc4ccccc34)CC2)cc1,-7.51
19,O=S(=O)(c1ccccc1Br)N1CCN(c2nc(-c3cccs3)nc3ccccc23)CC1,-2.87
20,CCOC(=O)c1ccc(S(=O)(=O)N2CCN(c3nc(-c4cccs4)nc4ccccc34)CC2)cc1,-8.25
21,O=S(=O)(c1ccc(C(F)(F)F)cc1)N1CCN(c2nc(-c3cccs3)nc3ccccc23)CC1,-11.2
22,O=[N+]([O-])c1ccc(S(=O)(=O)N2CCN(c3nc(-c4cccs4)nc4ccccc34)CC2)cc1,-5.9
23,O=S(=O)(c1ccc(F)cc1)N1CCN(c2nc(-c3cccs3)nc3cc(Cl)ccc23)CC1,-15.8
24,O=S(=O)(c1ccc2c(c1)CCCC2)N1CCN(c2nc(-c3ccccc3)nc3ccccc23)CC1,-8.51
25,S=C(NCCCc1cnc[nH]1)NCCCN(Cc1ccc(Cl)c(Cl)c1)c1ccc(Br)cn1,-4.15
26,O=S(=O)(c1ccc(C(F)(F)F)cc1)N1CCN(c2nc(-c3ccccc3)nc3ccccc23)CC1,-6.24
27,O=S(=O)(c1ccc(Cl)cc1)N1CCN(c2nc(-c3cccs3)nc3ccccc23)CC1,-6.67
28,O=S(=O)(c1ccc(Cl)cc1)N1CCN(c2nc(-c3ccc(Cl)cc3)nc3ccccc23)CC1,1.68
29,O=S(=O)(c1ccc(Br)cc1)N1CCN(c2nc(-c3cccs3)nc3ccccc23)CC1,-4.2
30,O=S(=O)(c1ccc(Cl)cc1)N1CCN(c2nc(-c3ccccc3)nc3ccccc23)CC1,-10.6
